# Source: PubChem BioAssay (EPA / NIEHS)
# Records with an inconclusive call do not appear. Activity calls are given as the source filed them. The calls were made as follows: active = hit-call score of the fitted dose curve at least 0.9, where 1 is the maximum; inconclusive = response in the unintended direction; inactive = score below 0.9.
# Experiments:
# [1] = molecular target: human Dopamine Receptor D4.4 (DRD4.4), DRD4 (gene 1815) (UniProt P21917); assay: NVS_GPCR_hDRD4.4: NovaScreen (NVS) G Protein-Coupled Receptor Assay for human Dopamine Receptor D4.4 (DRD4.4) (AID 2283264)
# How it was run: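 Filter-binding assay with a tritiated or iodinated ligand, cell-free receptor prepared from CHO, 1 hour. Loss of bound radioactivity versus DMSO; single 25 uM duplicate screen, then concentration-response for actives.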
# [2] = molecular target: human Dopamine Receptor D2 (DRD2), DRD2 (gene 1813) (UniProt P14416); assay: NVS_GPCR_hDRD2s: NovaScreen (NVS) G Protein-Coupled Receptor Assay for human Dopamine Receptor D2 (DRD2) (AID 2283266)
# How it was run: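 Test compound (25 uM, duplicate in the primary screen; concentration series at follow-up) competed with radioligand for human DRD2 in CHO-derived membrane protein. Filter-based scintillation counting was done 1.5 hours after dosing, with loss of signal analysed against DMSO.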
# [3] = molecular target: human Histamine 1 Receptor (H1), HRH1 (gene 3269) (UniProt P35367); assay: NVS_GPCR_hH1: NovaScreen (NVS) G Protein-Coupled Receptor Assay for human Histamine 1 Receptor (H1) (AID 2283268)
# How it was run: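 Filter-based scintillation detection of radioligand binding to human H1, 1 h incubation; chemicals screened in duplicate at 25 uM, then concentration-response; signal loss relative to DMSO taken as activity.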
# [4] = molecular target: D(1A) dopamine receptor (Homo sapiens) (UniProt P21728); assay: NVS_GPCR_hDRD1: NovaScreen (NVS) G Protein-Coupled Receptor Assay for human Dopamine Receptor D1 (DRD1) (AID 2283269)
# How it was run: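 Cell-free competition with radioligand, filter-trapped and scintillation-counted 1 h post-dose, using HEK293-derived human D1 preparation. Duplicate single-point testing at 25 uM first, then concentration series for actives; DMSO served as baseline, loss-of-signal scored.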
# [5] = molecular target: Muscarinic acetylcholine receptor M3 (Homo sapiens) (UniProt P20309); assay: NVS_GPCR_hM3: NovaScreen (NVS) G Protein-Coupled Receptor Assay for human Muscarinic, M3 Receptor (AID 2283272)
# How it was run: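 Radioligand displacement binding on human M3 receptor in CHO-derived membranes, 1 h incubation, filter-based scintillation counting. Primary screen in duplicate at 25 uM; actives followed up in concentration series; loss of signal versus DMSO.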
# [6] = molecular target: Muscarinic acetylcholine receptor M5 (Homo sapiens) (UniProt P08912); assay: NVS_GPCR_hM5: NovaScreen (NVS) G Protein-Coupled Receptor Assay for human Muscarinic, M5 Receptor (AID 2283275)
# How it was run: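 Chemicals passing a primary duplicate screen at 25 uM were run as singleton concentration series, maximum 50 uM. Displacement of a specific radioligand from CHO-extracted receptor was read by filter scintillation after 1 h, relative to DMSO.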
# [7] = molecular target: human Neurokinin, NK2 Receptor, TACR2 (gene 6865) (UniProt P21452); assay: NVS_GPCR_hNK2: NovaScreen (NVS) G Protein-Coupled Receptor Assay for human Neurokinin, NK2 Receptor (AID 2283278);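 also: actives reduce bound radioligand signal relative to DMSO baseline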
# How it was run: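 Cell-free radioligand binding using receptor protein extracted from CHO cells; readings taken 4 hours after chemical dosing by filter-based scintillation counting. Primary screen ran single concentration (25 uM) in duplicate; actives followed up in concentration series, loss-of-signal versus DMSO baseline.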
# [8] = molecular target: human Opioid Receptor Delta 1 (Opiate D1), OPRD1 (gene 4985) (UniProt P41143); assay: NVS_GPCR_hOpiate_D1: NovaScreen (NVS) G Protein-Coupled Receptor Assay for human Opioid Receptor Delta 1 (Opiate D1) (AID 2283280)
# How it was run: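 Membrane preparations from CHO cells bearing the human receptor were incubated 1 h with test chemical, and bound radioligand was counted after filtration. Actives from 25 uM duplicate screening were retested in concentration-response.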
# [9] = molecular target: human Purinergic Receptor P2Y, P2RY1 (gene 5028) (UniProt P47900); assay: NVS_GPCR_hPY2: NovaScreen (NVS) G Protein-Coupled Receptor Assay for human Purinergic Receptor P2Y (AID 2283281)
# How it was run: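 Filtration scintillation readout of radioligand displacement on U937 extract, measured 1 h post-dosing. Single 25 uM duplicate screen, then singleton concentration series to 50 uM for chemicals passing threshold; DMSO as baseline.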
# [10] = molecular target: human Thromboxane A2 Receptor (TXA2), TBXA2R (gene 6915) (UniProt P21731); assay: NVS_GPCR_hTXA2: NovaScreen (NVS) G Protein-Coupled Receptor Assay for human Thromboxane A2 Receptor (TXA2) (AID 2283282);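 also: actives reduce bound radioligand signal relative to DMSO baseline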
# How it was run: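 Screening ran at 25 uM in duplicate, with concentration series for confirmed actives. Each test measures radioligand binding to human platelet protein after 1 h, cell-free, using filter-based scintillation detection of signal loss relative to DMSO.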
# [11] = molecular target: human Opioid Receptor Mu (Opiate Mu), OPRM1 (gene 4988) (UniProt P35372); assay: NVS_GPCR_hOpiate_mu: NovaScreen (NVS) G Protein-Coupled Receptor Assay for human Opioid Receptor Mu (Opiate Mu) (AID 2283290);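 also: hits lower bound tracer signal versus DMSO meaning displacement of the ligand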
# How it was run: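 Primary screen in duplicate at 25 uM, with actives followed in concentration series. CHO-derived receptor membranes, cell-free; bound radioligand read by scintillation counting after filtration at 2.5 h, decrease scored against DMSO.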
# [12] = system: rat Adrenergic, Alpha 1B Receptor (Adra1B), gene 24173; assay: NVS_GPCR_rAdra1B: NovaScreen (NVS) G Protein-Coupled Receptor Assay for rat Adrenergic, Alpha 1B Receptor (Adra1B) (AID 2283297)
# How it was run: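 Filter-binding radioligand competition on membranes from rat liver, read after 1 h by scintillation counting. Single-concentration duplicate screen at 25 uM, followed by concentration-response on actives, normalised to DMSO.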
# [13] = molecular target: human Orphanin, Opioid Related Nociceptin Receptor 1 (ORL1), OPRL1 (gene 4987) (UniProt P41146); assay: NVS_GPCR_hORL1: NovaScreen (NVS) G Protein-Coupled Receptor Assay for human Orphanin, Opioid Related Nociceptin Receptor 1 (ORL1) (AID 2283283)
# How it was run: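 Cell-free binding using HEK293-derived receptor protein: radioligand displacement measured by filter scintillation 1 hour after dosing. Primary testing at 25 uM in duplicate, followed by singleton concentration series up to 50 uM; DMSO served as negative control.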
# [14] = molecular target: rat Corticotropin Releasing Factor Receptor (CRF), Crhr1 (gene 58959) (UniProt P35353); assay: NVS_GPCR_rCRF: NovaScreen (NVS) G Protein-Coupled Receptor Assay for rat Corticotropin Releasing Factor Receptor (CRF) (AID 2283300)
# How it was run: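 Single-concentration (25 uM, duplicate) radioligand binding on rat cortical membrane preparations, counted by scintillation after 2 h. Activity scored as signal loss relative to DMSO negative control.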
# [15] = molecular target: rat Adrenergic Receptor, Alpha 2 (Adra2), Non-selective Binding, Adra2a (gene 25083) (UniProt P22909); assay: NVS_GPCR_rAdra2_NonSelective: NovaScreen (NVS) G Protein-Coupled Receptor Assay for rat Adrenergic Receptor, Alpha 2 (Adra2), Non-selective Binding (AID 2283299)
# How it was run: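 Filter-based scintillation counting of radioligand binding to rat cortical membrane receptors, measured 1.25 hours post-dosing; loss of signal versus DMSO indicates displacement. Initial single-concentration duplicate at 25 uM, then concentration series.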
# rat Adrenergic Receptor, Alpha 2 (Adra2), Non-selective Binding, Adra2a (gene 25083), sequence (P22909 whole entry, looked up): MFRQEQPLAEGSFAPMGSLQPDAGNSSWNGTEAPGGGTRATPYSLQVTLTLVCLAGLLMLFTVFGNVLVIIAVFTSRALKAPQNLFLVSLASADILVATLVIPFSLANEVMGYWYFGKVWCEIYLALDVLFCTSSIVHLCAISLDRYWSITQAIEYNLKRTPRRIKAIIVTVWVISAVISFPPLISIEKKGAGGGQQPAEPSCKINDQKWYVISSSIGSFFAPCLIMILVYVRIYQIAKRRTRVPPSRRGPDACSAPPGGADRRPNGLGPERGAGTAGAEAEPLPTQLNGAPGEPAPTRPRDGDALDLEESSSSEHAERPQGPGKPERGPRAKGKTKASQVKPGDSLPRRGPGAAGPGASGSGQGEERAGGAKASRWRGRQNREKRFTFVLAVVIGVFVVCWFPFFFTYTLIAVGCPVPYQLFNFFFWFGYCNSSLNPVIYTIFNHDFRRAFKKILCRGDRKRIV
# human Thromboxane A2 Receptor (TXA2), TBXA2R (gene 6915), sequence (P21731 whole entry, looked up): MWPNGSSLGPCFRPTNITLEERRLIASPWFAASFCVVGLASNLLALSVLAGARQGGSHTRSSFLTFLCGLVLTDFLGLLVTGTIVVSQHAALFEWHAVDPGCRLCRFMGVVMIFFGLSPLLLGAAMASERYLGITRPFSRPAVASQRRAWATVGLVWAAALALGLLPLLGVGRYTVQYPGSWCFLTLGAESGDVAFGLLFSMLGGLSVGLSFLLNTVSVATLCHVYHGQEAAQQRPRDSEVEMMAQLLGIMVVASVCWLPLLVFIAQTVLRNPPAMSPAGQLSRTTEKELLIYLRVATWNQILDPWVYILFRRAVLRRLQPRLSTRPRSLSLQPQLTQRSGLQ
# human Opioid Receptor Mu (Opiate Mu), OPRM1 (gene 4988), sequence (P35372 whole entry, looked up): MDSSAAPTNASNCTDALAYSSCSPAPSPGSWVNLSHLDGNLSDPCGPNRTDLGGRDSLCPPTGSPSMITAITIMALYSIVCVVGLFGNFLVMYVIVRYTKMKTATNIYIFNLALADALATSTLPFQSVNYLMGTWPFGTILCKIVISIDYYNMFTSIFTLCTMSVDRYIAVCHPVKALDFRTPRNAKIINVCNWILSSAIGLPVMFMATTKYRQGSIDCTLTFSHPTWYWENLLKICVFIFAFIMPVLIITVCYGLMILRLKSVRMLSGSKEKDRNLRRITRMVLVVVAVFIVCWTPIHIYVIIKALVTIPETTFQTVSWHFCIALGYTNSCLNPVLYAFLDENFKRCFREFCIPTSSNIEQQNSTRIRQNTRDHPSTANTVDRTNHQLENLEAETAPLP
# D(1A) dopamine receptor (Homo sapiens), sequence (P21728 whole entry, looked up): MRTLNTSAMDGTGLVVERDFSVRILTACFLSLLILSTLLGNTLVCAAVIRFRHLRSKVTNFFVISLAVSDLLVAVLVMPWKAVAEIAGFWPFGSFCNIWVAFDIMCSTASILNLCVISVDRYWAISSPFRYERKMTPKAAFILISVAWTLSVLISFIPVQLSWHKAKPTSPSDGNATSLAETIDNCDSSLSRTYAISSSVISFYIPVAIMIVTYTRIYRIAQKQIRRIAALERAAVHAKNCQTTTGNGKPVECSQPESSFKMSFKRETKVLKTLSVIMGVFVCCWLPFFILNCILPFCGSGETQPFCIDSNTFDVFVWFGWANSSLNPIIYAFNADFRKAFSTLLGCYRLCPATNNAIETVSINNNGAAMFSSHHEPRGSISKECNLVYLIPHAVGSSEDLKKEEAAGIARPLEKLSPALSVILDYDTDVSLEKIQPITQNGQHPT
# human Neurokinin, NK2 Receptor, TACR2 (gene 6865), sequence (P21452 whole entry, looked up): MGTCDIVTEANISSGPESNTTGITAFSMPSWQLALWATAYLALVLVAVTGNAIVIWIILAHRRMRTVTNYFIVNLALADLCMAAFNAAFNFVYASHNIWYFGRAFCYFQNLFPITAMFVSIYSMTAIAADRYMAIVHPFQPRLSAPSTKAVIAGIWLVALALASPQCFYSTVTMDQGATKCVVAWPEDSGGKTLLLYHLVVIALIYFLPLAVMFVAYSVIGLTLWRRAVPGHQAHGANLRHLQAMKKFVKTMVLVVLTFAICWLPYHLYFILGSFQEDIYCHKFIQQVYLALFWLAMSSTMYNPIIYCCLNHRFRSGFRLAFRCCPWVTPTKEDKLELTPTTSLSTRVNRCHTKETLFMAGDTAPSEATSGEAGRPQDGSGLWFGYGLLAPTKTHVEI
# human Purinergic Receptor P2Y, P2RY1 (gene 5028), sequence (P47900 whole entry, looked up): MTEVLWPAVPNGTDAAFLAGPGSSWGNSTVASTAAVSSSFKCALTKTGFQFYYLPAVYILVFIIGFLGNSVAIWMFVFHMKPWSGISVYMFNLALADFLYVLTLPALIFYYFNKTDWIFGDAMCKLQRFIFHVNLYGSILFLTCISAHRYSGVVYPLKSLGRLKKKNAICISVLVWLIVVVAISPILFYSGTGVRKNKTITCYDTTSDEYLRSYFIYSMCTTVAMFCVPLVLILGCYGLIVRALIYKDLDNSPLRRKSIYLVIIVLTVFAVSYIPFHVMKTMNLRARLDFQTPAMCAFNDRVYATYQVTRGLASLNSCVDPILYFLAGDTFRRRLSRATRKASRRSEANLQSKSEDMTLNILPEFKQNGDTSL
# rat Corticotropin Releasing Factor Receptor (CRF), Crhr1 (gene 58959), sequence (P35353 whole entry, looked up): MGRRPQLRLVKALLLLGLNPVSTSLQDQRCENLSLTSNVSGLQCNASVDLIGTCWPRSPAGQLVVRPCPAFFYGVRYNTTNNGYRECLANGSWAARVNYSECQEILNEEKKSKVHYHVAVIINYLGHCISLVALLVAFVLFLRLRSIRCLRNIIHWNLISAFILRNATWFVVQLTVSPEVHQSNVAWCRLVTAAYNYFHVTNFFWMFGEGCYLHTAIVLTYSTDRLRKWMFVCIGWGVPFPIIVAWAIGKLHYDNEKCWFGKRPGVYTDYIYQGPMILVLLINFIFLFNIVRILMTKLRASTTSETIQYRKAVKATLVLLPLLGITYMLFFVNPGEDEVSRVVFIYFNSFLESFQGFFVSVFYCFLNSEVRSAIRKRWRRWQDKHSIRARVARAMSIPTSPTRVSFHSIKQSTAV
# Muscarinic acetylcholine receptor M5 (Homo sapiens), sequence (P08912 whole entry, looked up): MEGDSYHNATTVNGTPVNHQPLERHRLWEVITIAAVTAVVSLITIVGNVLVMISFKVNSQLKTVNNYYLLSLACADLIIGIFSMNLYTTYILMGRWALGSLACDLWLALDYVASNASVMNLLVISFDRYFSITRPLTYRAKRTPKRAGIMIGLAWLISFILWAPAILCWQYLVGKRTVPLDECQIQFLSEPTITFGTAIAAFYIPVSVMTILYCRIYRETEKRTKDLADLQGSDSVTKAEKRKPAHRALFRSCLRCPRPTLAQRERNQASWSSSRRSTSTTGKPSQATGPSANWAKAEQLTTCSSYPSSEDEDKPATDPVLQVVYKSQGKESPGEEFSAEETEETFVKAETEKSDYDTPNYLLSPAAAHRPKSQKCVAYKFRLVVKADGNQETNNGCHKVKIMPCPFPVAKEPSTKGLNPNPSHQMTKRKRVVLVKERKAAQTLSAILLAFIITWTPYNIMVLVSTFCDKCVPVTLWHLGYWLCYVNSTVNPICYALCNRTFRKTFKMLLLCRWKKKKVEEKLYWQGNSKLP
# human Histamine 1 Receptor (H1), HRH1 (gene 3269), sequence (P35367 whole entry, looked up): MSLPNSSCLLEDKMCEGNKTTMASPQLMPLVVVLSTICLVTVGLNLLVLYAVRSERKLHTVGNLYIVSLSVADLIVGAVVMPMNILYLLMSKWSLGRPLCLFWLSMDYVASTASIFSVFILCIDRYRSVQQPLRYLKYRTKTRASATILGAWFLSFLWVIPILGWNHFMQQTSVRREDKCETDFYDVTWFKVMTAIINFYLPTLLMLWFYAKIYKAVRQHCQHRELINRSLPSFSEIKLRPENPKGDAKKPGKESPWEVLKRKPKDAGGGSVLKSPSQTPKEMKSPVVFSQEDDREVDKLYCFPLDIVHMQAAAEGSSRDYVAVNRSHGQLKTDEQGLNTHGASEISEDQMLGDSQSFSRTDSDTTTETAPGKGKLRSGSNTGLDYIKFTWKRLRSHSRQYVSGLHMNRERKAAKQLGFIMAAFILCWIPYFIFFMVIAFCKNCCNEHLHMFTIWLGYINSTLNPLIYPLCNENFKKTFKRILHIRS
# human Opioid Receptor Delta 1 (Opiate D1), OPRD1 (gene 4985), sequence (P41143 whole entry, looked up): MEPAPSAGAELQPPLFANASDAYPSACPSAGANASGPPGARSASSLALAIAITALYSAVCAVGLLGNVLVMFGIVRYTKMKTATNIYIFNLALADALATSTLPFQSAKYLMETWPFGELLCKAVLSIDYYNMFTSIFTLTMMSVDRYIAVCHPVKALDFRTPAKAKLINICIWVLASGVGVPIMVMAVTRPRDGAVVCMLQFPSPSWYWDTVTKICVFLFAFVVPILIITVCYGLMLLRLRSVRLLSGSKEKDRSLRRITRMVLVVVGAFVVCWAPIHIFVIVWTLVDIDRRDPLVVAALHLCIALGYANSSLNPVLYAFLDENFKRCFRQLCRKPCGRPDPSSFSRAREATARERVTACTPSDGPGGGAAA
# human Orphanin, Opioid Related Nociceptin Receptor 1 (ORL1), OPRL1 (gene 4987), sequence (P41146 whole entry, looked up): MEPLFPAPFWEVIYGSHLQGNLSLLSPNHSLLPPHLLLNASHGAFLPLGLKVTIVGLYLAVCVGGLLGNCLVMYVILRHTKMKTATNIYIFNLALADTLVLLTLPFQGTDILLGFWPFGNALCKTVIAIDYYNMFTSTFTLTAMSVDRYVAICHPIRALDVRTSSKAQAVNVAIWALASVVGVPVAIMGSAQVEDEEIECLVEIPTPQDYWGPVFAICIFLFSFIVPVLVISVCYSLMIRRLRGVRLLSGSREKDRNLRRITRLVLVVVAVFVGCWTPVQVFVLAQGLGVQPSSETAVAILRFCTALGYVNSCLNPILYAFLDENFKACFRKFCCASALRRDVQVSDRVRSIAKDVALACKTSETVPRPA
smiles,measurement,setting,value
CCCCCCCCCCCCc1cccc(S(=O)(=O)O)c1,AC50,[1],13.6 µM (active)
same,AC50,[2],22.5 µM (active)
same,AC50,[3],25.4 µM (active)
same,AC50,[4],7.44 µM (active)
same,AC50,[5],16.3 µM (active)
same,AC50,[6],28.4 µM (active)
same,outcome,[7],inactive
same,AC50,[8],11.8 µM (active)
same,outcome,[9],inactive
same,AC50,[10],8.31 µM (active)
same,AC50,[11],14.4 µM (active)
same,AC50,[12],22.5 µM (active)
O=C1C=CC(=O)c2ccccc21,AC50,[4],4.98 µM (active)
same,AC50,[7],1.1 µM (active)
CN(C)C(=S)S,AC50,[7],4 µM (active)
same,AC50,[13],25 µM (active)
same,AC50,[11],6.66 µM (active)
same,outcome,[14],inactive
CC(C)(C)c1cc([N+](=O)[O-])cc(C(C)(C)C)c1O,outcome,[4],inactive
O=C(O)COc1cc(Cl)c(Cl)cc1Cl,outcome,[10],inactive
CCC(C)(C#N)N=NC(C)(C#N)CC (configuration not stated),outcome,[15],inactive
CCN(N=O)C(N)=O,outcome,[7],inactive
CCOP(=S)(OCC)SCS(=O)(=O)C(C)(C)C,outcome,[10],inactive
[Cl][Sn]([c]1ccccc1)([c]1ccccc1)[c]1ccccc1,AC50,[4],0.6 µM (active)
same,AC50,[7],2.13 µM (active)
same,AC50,[10],1.29 µM (active)
same,AC50,[11],0.664 µM (active)
same,AC50,[15],9.5 µM (active)
Cc1cc(Cl)ccc1OC(C)C(=O)O (configuration not stated),outcome,[9],inactive
O=c1oc2ccccc2c(O)c1C(CC(O)c1ccc(-c2ccc(Br)cc2)cc1)c1ccccc1 (configuration not stated),AC50,[7],23.9 µM (active)
same,AC50,[10],12.2 µM (active)
same,AC50,[11],13.7 µM (active)
OC(Cc1ccccc1Cl)(Cn1[nH]cnc1=S)C1(Cl)CC1 (configuration not stated),outcome,[4],inactive
same,AC50,[7],15.3 µM (active)
C[N+](C)(C)Cc1ccccc1,AC50,[15],31.5 µM (active)
O=S(=O)(C(Cl)(Cl)Cl)C(Cl)(Cl)Cl,AC50,[4],13.8 µM (active)
same,AC50,[11],7.84 µM (active)
